High-throughput results (PubChem BioAssay)
ATXN viability: Viability Counterscreen for Primary qHTS for Inhibitors of ATXN expression; S2 cells (HEK-293 line with an ATXN2-luciferase reporter) viability, CellTiter-Fluor protease fluorescence, 24 h; Potency, µM (series often up to 56.7 µM), hits mostly cytotoxic; actives 0.49% (n = 400,000); AID 651635, 2014; further: potency means the concentration at half of the fitted maximal effect; nearly all actives have a fitted effect of over 40% in size
IL-1B inflam inh: qHTS for Inhibitors of Inflammasome Signaling: IL-1-beta AlphaLISA Primary Screen; THP-1 LPS/ATP IL-1B secretion, AlphaLISA, 16 h; stronger effect = lower value; activity change, % at 57.5 µM; actives 4.7% (n = 360,000); in the data active means activity change below about -50%; inconclusive means mostly about -30% to -49%; further: on the % scale 0 is the no-effect control and ±100 the full control effect
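THP-1 cells pretreated 1 hr with compounds (up to 57.5 uM final), then stimulated with LPS (250 ng/mL final) plus ATP (1.25 mM final); secreted IL-1B measured by AlphaLISA after 16 hr, decreased signal indicating inhibition.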
TGFb SMAD3 inh: qHTS for Inhibitors of TGF-b | actives 1.2% (n = 410,000) | AID 588855, 2011 | Potency, µM (series often up to 46.1 µM), for inactives: at the highest dose activity, negative = inhibition, most hits filed as inhibitors | HepG2 CAGA-GFP TGF-b/SMAD3 reporter, GFP fluorescence, 18 h; TGF-beta stimulated, 500 pg/mL final; further: potency means the concentration at half of the fitted maximal effect; on the % scale 0 is the no-effect control and ±100 the full control effect; nearly all actives have a fitted effect of over 65% in size
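Using HEPG2 CAGA-GFP reporter cells at 1000 cells/well, we pinned test compounds, stimulated with recombinant TGF-beta (500 pg/mL final) and measured total well GFP after 18 h.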
HepG2 viability: qHTS for Inhibitors of TGF-b: Cytotox Counterscreen. HepG2 CAGA-GFP viability, ATP luminescence, 18 h. Potency, µM (doses to about 46.1 µM), inactives show at the highest dose activity change, negative = cytotoxicity, most hits filed as cytotoxic. actives 0.76% (n = 410,000); further: potency means the concentration at half of the fitted maximal effect
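HepG2 CAGA-GFP cells (1000/well, DMEM with 1% FBS) received compound, then TGF-beta at 500 pg/mL final, and were incubated 18 hours at 37 degrees C. Viability was read by CellTiter-Glo luminescence. Media-only wells were set as complete cell-killing and DMSO as no toxicity.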
ATXN2 expr inh: Primary qHTS for Inhibitors of ATXN expression; HEK-293 ATXN2-luciferase reporter, luminescence, 24 h; Potency, µM (highest dose often 57 µM), for inactives: top-dose activity change, negative = inhibition, usual class: inhibitors; actives 0.72% (n = 360,000); further: potency means the concentration at half of the fitted maximal effect; on the % scale 0 is the no-effect control and ±100 the full control effect; nearly all actives have a fitted effect of over 55% in size
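ATXN2-luciferase reporter cells (luciferase flanked by upstream and downstream ATXN2 gene portions) were treated 24 h at 37 °C with compounds at up to 57 uM. SteadyGlo luminescence gave expression; GF-AFC fluorescence gave viability.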
An asterisk follows results filed as active; i = inactive; u = inconclusive; x = no result given. Compounds with a hit are over-represented: about 5.7% of the library has one in this group of screens. Unless noted, the call rests on the fitted dose curve; in most records, active means well fitted curve in the direction sought with a large enough effect; inconclusive means small, poorly fitted or top-dose-only effect, or another doubt; inactive means no such curve, though single readings can be large; an effect the other way counts as inactive or inconclusive.

SMILES | ATXN viability | IL-1B inflam inh | TGFb SMAD3 inh | HepG2 viability | ATXN2 expr inh
Cc1nc([N+](=O)[O-])c(N2CCN(Cc3ccccc3)CC2)n1Cc1ccccc1 | i | u | 0.0% | -1.4% | -4.0%
O=S(=O)(Nc1ccc(Cl)cc1)c1cccc(S(=O)(=O)c2ccc(Cl)c(Cl)c2)c1 | u | x | 14.1µM* | -77.7% | u
CCn1c(/C=C/c2ccc(O)cc2)nc2ccccc2c1=O | x | -95.6* | 0.0% | -29.2% | -15.3%
CC1(C)CC2(C)OC2C2(C1)N=NC(=Nc1ccccc1)O2 (stereo unspecified) | 22.4µM* | -99.2* | 2.82µM* | -69.1% | -18.1%
CCOCCCn1c(=N)c(C(=O)NC(C)c2ccccc2)cc2c(=O)n3cccc(C)c3nc21 (stereo unspecified) | x | x | u | -45.4% | -3.6%
COc1cc2c(C(=O)N3CCN(c4cccc(C(F)(F)F)c4)CC3)cn(CC(C)C)c(=O)c2cc1OC | u | x | 11.2µM* | -27.3% | u
COc1cc(OC)c(NC(=O)CC(c2cccs2)N2Cc3ccccc3C2=O)cc1Cl (stereo unspecified) | i | x | -58.7% | -53.6% | -19.0%
O=C(O)c1cccc(N2C(=O)c3cccc4c(Cl)ccc(c34)C2=O)c1 | x | -52.0* | -11.0% | -19.3% | -2.6%
CCN(CC)CCNC(=O)c1ccc2c(=O)n3nc(Nc4cccc(Cl)c4C)sc3nc2c1 | u | x | -24.4% | -61.6% | u
Cc1ccc(/C=C/C(=O)N2CCN(c3cccc(C(F)(F)F)c3)CC2)cc1 | i | -5.5 | -18.2% | -24.1% | -15.9%
Oc1ccc(-c2csc(Nc3ccccn3)n2)cc1 | u | -73.4* | -19.7% | -12.9% | 89.1%
C[C@H]1CN([C@@H](C)CO)C(=O)c2cccc(NC(=O)Nc3ccc(C(F)(F)F)cc3)c2O[C@@H]1CN(C)C(=O)Nc1ccc(F)cc1 | 12.6µM* | 0.8 | u | -89.2% | 20µM*
CN(C)c1ccc(/C=C/c2ccnc3c(Cl)cccc23)cc1 | x | x | 48.7% | -34.7% | x
C/C(=N\Nc1nc(N2CCCCC2)nc(N2CCOCC2)n1)c1ccccc1O | i | -86.3* | -24.0% | -49.9% | u
COc1ccccc1N(C(C)=O)C1=C(Cl)C(=O)c2ccccc2C1=O | x | u | -17.7% | 11.2µM* | x
CCC(=O)NC(c1ccc(Cl)cc1Cl)c1ccc2cccnc2c1O (stereo unspecified) | i | -85.5* | u | -21.0% | 5.62µM*
O=C(c1ccco1)N(Cc1cc2cc3c(cc2nc1N1CCOCC1)CCC3)CC1CCCO1 (stereo unspecified) | i | x | x | x | x
CCc1ccc2[nH]c(=O)c(CN(CCN(CC)CC)C(=O)Nc3ccccc3OC)cc2c1 | u | -53.2* | 9.5% | -23.9% | -27.4%
Cc1ccc(NC(=O)NCc2ccc3c(c2)OCO3)cc1C | i | -62.7* | u | -12.7% | 56.6%
CCN(CC)C1Oc2cc3c(cc2C(c2cc(OC)c(O)c(OC)c2)C1C)OCO3 (stereo unspecified) | u | 27.0 | 0.2% | 9.3% | -19.8%
Cn1cc(-c2ccc3nnc(Sc4ccc5ncccc5c4)n3n2)cn1 | x | x | x | x | -17.1%
Cc1cc(C(=O)N2CCN(c3cccc(C)c3C)CC2)c2c(C)nn(-c3ccccc3)c2n1 | i | x | 15.3% | -8.2% | -1.6%
O=C(CN1C(=O)C2(CCCC2)NC[C@H]1c1cc(F)cc(F)c1)Nc1ccc2c(c1)C[C@@]1(C2)C(=O)Nc2ncccc21 | x | x | x | x | -1.4%
O=C(NC1CCCCC1)c1nc(C2CCNCC2)oc1-c1ccccc1 | i | -66.2* | -4.3% | -1.8% | -5.5%
Cc1ccc(-c2nc3sc(CCNC(=O)c4ccc(Br)o4)c(C)n3n2)cc1 | x | x | 17.8µM* | -55.8% | u
SMILES | ATXN viability | IL-1B inflam inh | TGFb SMAD3 inh | HepG2 viability | ATXN2 expr inh
O=C(Nc1ccc(Nc2ccccc2)cc1)c1ccccc1F | i | -97.3* | -5.8% | -11.6% | 21.6%
CCN1CCN(Cc2ccc(NC(=O)c3cc(NC(=O)c4nccnc4N)cc(OC)c3)cc2C(F)(F)F)CC1 | u | u | u | -30.2% | u
CC(=O)Cn1cnc2c(sc3nc(C)cc(C)c32)c1=O | i | -64.1* | -2.7% | -14.1% | 9.1%
CCN(CC)CCN(Cc1cc2cc(C)cc(C)c2[nH]c1=O)C(=S)NCc1ccco1 | u | 0.0 | -9.6% | -39.3% | 0.0%
C/C(=N\O)c1ccc(OCC(=O)N2CCCCC2)cc1 | u | x | x | x | 49.6%
Cc1ccc(S(=O)(=O)N(C)C)cc1NC(=S)NC(C)CCCC(C)C (stereo unspecified) | i | -72.6* | 17.8µM* | -34.0% | -17.8%
Nc1nc(N)c2cc(CNc3ccc(Cl)c(Cl)c3)ccc2n1 | x | -98.4* | u | -120.8% | x
Cc1cnc(NC(=O)C2CC(=O)N(c3ccc4c(c3)OCCO4)C2)s1 (stereo unspecified) | i | -57.2* | u | -21.3% | 0.0%
Cc1ccc(S(=O)(=O)N2C[C@@H](C)[C@]3(C2)[C@H](O)[C@H](OC(=O)NCc2ccco2)C[C@H]2C(=O)N(c4ccccc4)C(=O)[C@H]23)cc1 | i | -8.9 | 13.2% | 5.9% | 9.5%
COc1cccc(N2CCN(c3ncc4c(n3)CCN(Cc3ccc(Br)cc3)C4)CC2)c1 | i | x | u | -23.9% | -25.3%
CC(C)=C1SC(N2CCN(c3cccc(Cl)c3)CC2)=NC1=O | i | -58.9* | u | -8.4% | -4.3%
CN(Cc1ccccc1)CC(O)COc1ccc(CNCc2ccc(Cl)s2)cc1 (stereo unspecified) | u | -80.1* | 12.6µM* | -59.0% | u
O=c1c(O)c(-c2ccc(O)c(O)c2)oc2cc(O)ccc12 | x | -83.5* | u | -29.2% | -11.6%
CCN(C[C@H]1N[C@@](CC)(C(=O)OC)[C@H]2C(=O)N(Cc3ccccc3)C(=O)[C@@H]12)C(=O)c1ccc(C(C)(C)C)cc1 | 15.8µM* | -53.0* | u | -65.2% | u
COc1ccc(C(C)=O)cc1CSc1nc(Nc2ccc(F)c(F)c2)c2ccccc2n1 | x | x | 0.0% | -6.2% | x
Fc1ccc(COc2ccc(Br)cc2CNCc2ccncc2)cc1 | i | -78.8* | 5.1% | -15.6% | -28.9%
COc1cc(CNCCN2CCOCC2)ccc1OCc1cccc(Cl)c1 | i | u | 67.1% | -22.6% | -0.2%
Cc1c(N2C(=O)/C(=C/c3ccc(N(C)C)cc3)N(C)C2=S)c(=O)n(-c2ccccc2)n1C | 12.6µM* | -21.7 | -3.4% | -13.1% | 1.2%
O=C(/C=C/c1ccco1)Oc1cccc2cccnc12 | u | -94.4* | u | -47.1% | -37.7%
